Source: PubChem BioAssay (NCATS)
Results filed as inconclusive are left out. Calls of active or inactive are those of the source. Unless noted, calls follow the shape of the dose curve; as a rule, active = well fitted curve in the direction sought with a large enough effect; inconclusive = small, poorly fitted or top-dose-only effect, or another doubt; inactive = no such curve, though single readings can be large; an effect the other way counts as inactive or inconclusive.

What was measured:
[1] = AP1 Signaling Pathway (AID 357; active = well fitted curve in either direction with a large enough effect, not every such curve was filed as active;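 also: ME-180 reporter cells stimulated with EGF at its EC50 level; % is scaled to controls: 0 for no effect and ±100 for the full control effect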)
Outline: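 AP-1-bla ME-180 cells, Opti-MEM + 0.5% dialyzed FBS, plated overnight 37 °C. Cpd titration + EC50 EGF, 5 h 37 °C. CCF4 2.5 h RT; ex 405, em 460/530 ratio → %activity, AC50.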

[2] = Stat Signaling Pathway (AID 446; active = well fitted curve in either direction with a large enough effect, not every such curve was filed as active;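 also: ME-180 cervical cancer cells given 40 pM IL-6 alongside compound; SIE-controlled beta-lactamase reporter measured as 460/530 nm FRET emission ratio; % is scaled to controls: 0 for no effect and ±100 for the full control effect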)
Outline: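 ME-180 cells carrying a SIE-driven beta-lactamase reporter are stimulated with 40 pM IL-6 for 5 h at 37C in the presence of compound. The 460/530 nm FRET substrate ratio is read after 2.5 h at RT. Data are normalised to 300 pM IL-6 and to 125 nM JAK inhibitor controls.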

[3] = molecular target: Mitogen-activated protein kinase 10 (Mus musculus) (UniProt Q61831); experiment: JNK3 AlphaScreen Assay (AID 530; active = well fitted curve in either direction with a large enough effect, not every such curve was filed as active;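 also: kinase came from lysate of stimulated human HepG2 cells; signal reports phosphorylation of biotinylated GST-cJun 1-79 at Ser73 with 10 µM ATP; % is scaled to controls: 0 for no effect and ±100 for the full control effect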)
Outline: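 Pre-activated (IL-1β/TNFα) JNK3 in HepG2 lysates phosphorylates biotin-GST-cJun(1-79), 10 uM ATP; anti-phospho-cJun(Ser73) AlphaScreen read at room temperature, pH 7.6 Tris buffer. Compounds pre-incubated 15 min as titrations.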

[4] = qHTS Assay for Lipid Storage Modulators (AID 1519; calls by dose curve); settings: Drosophila S3 cells, BODIPY lipid droplet/cell ratio, laser cytometry, cells loaded with oleic acid; for activity change, negative = inhibition: at 25.7 µM (top of the series)
Outline: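 Cells seeded at 5,000 per well were treated with compounds over a concentration series and loaded with oleic acid (400 uM, as added). Lipid droplet fluorescence (488 nm excitation, 500-530 nm channel) was read by laser-scanning cytometry and normalized to 20 uM Triacsin C.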

[5] = molecular target: Ubiquitin carboxyl-terminal hydrolase 1 (Homo sapiens) (UniProt O94782); experiment: Inhibitors of USP1/UAF1: Pilot qHTS (AID 504865);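 also: rhodamine fluorescence freed from ubiquitin-rhodamine substrate followed over time; top concentration of the series differs between compounds; % is scaled to controls: 0 for no effect and ±100 for the full control effect; nearly all actives have a fitted effect of over 35% in size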
Outline: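 Kinetic fluorescence assay: 1nM USP1/UAF1, 15 min compound preincubation, then 150nM Ub-Rho; 480/540 nm.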

[6] = S16 Schwann cell viability assay (CellTiter-Glo assay) (AID 624031);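 also: native untransfected S16 rat Schwann cells; plate controls were DMSO-treated cells for no effect and cell-free wells for full effect; nearly all actives have a fitted effect of over 70% in size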
Outline: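 Counter-screen for cytotoxicity: parental S16 rat Schwann cells lacking the PMP22 reporters, treated 24 h with compound, viability from cellular ATP by CellTiter-Glo luminescence, normalized to DMSO (0%) and no-cell wells.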

[7] = qHTS profiling for inhibitors of Plasmodium falciparum proliferation (AID 504749); also: potency is read from the fitted curve at half-maximal effect;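 as to activity, negative = inhibition: 0% = DMSO vehicle and full inhibition = artemisinin control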; as to all read-outs here: nearly all actives have a fitted effect of over 60% in size; settings: P. falciparum in erythrocytes, SYBR Green DNA, 72 h; for activity, negative = inhibition: at 12.8 µM (top of the series)
Outline: (§1)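 P. falciparum-infected erythrocytes (0.3% parasitemia, 2.5% hematocrit) incubated with compound 72 h at 37 C, 5% CO2. Parasite DNA detected by SYBR Green after lysis, overnight at room temperature; normalised to 0.29 uM artemisinin and DMSO.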

C2A = experiment: as above; settings: P. falciparum in erythrocytes, SYBR Green DNA, 72 h; series mostly up to 12.8 µM
Outline: as §1

CP237 = experiment: as above; settings: P. falciparum in erythrocytes, SYBR Green DNA, 72 h; series mostly up to 12.8 µM
Outline: as §1

CP252 = experiment: as above; settings: P. falciparum in erythrocytes, SYBR Green DNA, 72 h; series mostly up to 12.8 µM
Outline: as §1

FAB9 = experiment: as above; settings: P. falciparum in erythrocytes, SYBR Green DNA, 72 h; series mostly up to 12.8 µM
Outline: as §1

HB3 = experiment: as above; settings: P. falciparum in erythrocytes, SYBR Green DNA, 72 h; series mostly up to 12.8 µM
Outline: as §1

JCK = experiment: as above; settings: P. falciparum in erythrocytes, SYBR Green DNA, 72 h; series mostly up to 12.8 µM
Outline: as §1

PAD = experiment: as above; settings: P. falciparum in erythrocytes, SYBR Green DNA, 72 h; series mostly up to 12.8 µM
Outline: as §1

[8] = molecular target: Glucocorticoid receptor (Homo sapiens) (UniProt P04150); experiment: GR-GFP Redistribution (AID 450;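 active = compounds whose dose series gives a full or clear partial fitted curve of increased nuclear translocation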; also: potency is read from the fitted curve at half-maximal effect); settings: U2OS GR-GFP nuclear translocation, laser cytometry, 2 h
[9] = molecular target: Glucocorticoid receptor (Homo sapiens) (UniProt P04150); experiment: GR-EFC Redistribution (AID 451; calls by dose curve; also: potency is read from the fitted curve at half-maximal effect); settings: CHO-K1 GR-EFC translocation, beta-gal luminescence, 2 h
Outline: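 CHO-K1 cells expressing nuclear EA and GR-ED fragments of b-gal; compounds titrated up to 46 uM final, 2 h at 37 C. GR nuclear translocation read as complemented b-gal luminescence after 1 h RT detection.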

[10] = molecular target: 3',5'-cyclic-AMP phosphodiesterase 4B (Homo sapiens) (UniProt Q07343); experiment: qHTS Assay for Inhibitors of PDE-IV (AID 607; active = well fitted activation curve with a large enough effect in the main read-out, with a control signal flat, not every such curve was filed as active; also: % of control where 0% means no effect)
Outline: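 HEK293 ACTOne cells with CNG channel (1000/well), endogenous PDE4; membrane potential dye, compounds up to 22.9 uM final. Fluorescence Ex 535/Em 590; RO 20-1724 (100 uM final) as reference.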

AS120 = experiment: qHTS profiling for inhibitors of Plasmodium falciparum proliferation (AID 504749); also: nearly all actives have a fitted effect of over 60% in size; also: potency is read from the fitted curve at half-maximal effect;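 as to activity, negative = inhibition: 0% = DMSO vehicle and full inhibition = artemisinin control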; settings: P. falciparum in erythrocytes, SYBR Green DNA, 72 h; series mostly up to 12.8 µM
Outline: as §1

CP238 = experiment: as above; settings: P. falciparum in erythrocytes, SYBR Green DNA, 72 h; series mostly up to 12.8 µM
Outline: as §1

[11] = NFAT Signaling Pathway (AID 444; active = well fitted curve in either direction with a large enough effect, not every such curve was filed as active;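 also: carbachol stimulus at about its EC50 of 1 µM final; % is scaled to controls: 0 for no effect and ±100 for the full control effect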); settings: Jurkat NFAT-bla M1, carbachol, beta-lactamase ratio, 5 h; at 17.2 µM (top of the series) unless noted
Outline: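 Jurkat cells with NFAT-driven β-lactamase reporter and co-expressed M1 receptor, stimulated with carbachol (final 1 uM, ~EC50), compound titration, 5 h at 37 °C. CCF4 loaded 1 h at RT; 460/530 nm ratio gave %activity and AC50.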

[12] = measured here: cell count channel max response
[13] = measured here: lipid channel max response

Ubiquitin carboxyl-terminal hydrolase 1 (Homo sapiens), sequence (O94782 whole entry, looked up): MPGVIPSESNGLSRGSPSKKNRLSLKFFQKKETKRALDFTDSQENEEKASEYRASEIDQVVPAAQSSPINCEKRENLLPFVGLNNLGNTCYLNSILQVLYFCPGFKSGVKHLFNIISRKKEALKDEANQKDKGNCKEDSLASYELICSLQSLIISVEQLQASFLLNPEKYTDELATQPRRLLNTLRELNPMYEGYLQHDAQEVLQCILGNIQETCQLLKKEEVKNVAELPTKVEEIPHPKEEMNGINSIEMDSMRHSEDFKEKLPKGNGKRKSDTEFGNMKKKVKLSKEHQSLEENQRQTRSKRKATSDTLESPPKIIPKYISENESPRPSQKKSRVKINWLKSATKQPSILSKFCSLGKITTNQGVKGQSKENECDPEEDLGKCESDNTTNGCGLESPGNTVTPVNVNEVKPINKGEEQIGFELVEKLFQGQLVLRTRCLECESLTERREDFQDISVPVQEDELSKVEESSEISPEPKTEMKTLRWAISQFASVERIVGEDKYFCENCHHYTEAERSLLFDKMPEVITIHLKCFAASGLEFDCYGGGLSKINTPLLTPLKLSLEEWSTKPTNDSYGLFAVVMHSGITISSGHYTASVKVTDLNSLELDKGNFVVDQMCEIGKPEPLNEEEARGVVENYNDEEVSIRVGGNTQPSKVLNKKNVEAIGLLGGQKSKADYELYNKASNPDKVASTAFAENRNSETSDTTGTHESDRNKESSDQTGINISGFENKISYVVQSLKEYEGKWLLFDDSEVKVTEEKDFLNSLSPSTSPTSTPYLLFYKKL
Glucocorticoid receptor (Homo sapiens), sequence (P04150 whole entry, looked up, the tested form may be a part): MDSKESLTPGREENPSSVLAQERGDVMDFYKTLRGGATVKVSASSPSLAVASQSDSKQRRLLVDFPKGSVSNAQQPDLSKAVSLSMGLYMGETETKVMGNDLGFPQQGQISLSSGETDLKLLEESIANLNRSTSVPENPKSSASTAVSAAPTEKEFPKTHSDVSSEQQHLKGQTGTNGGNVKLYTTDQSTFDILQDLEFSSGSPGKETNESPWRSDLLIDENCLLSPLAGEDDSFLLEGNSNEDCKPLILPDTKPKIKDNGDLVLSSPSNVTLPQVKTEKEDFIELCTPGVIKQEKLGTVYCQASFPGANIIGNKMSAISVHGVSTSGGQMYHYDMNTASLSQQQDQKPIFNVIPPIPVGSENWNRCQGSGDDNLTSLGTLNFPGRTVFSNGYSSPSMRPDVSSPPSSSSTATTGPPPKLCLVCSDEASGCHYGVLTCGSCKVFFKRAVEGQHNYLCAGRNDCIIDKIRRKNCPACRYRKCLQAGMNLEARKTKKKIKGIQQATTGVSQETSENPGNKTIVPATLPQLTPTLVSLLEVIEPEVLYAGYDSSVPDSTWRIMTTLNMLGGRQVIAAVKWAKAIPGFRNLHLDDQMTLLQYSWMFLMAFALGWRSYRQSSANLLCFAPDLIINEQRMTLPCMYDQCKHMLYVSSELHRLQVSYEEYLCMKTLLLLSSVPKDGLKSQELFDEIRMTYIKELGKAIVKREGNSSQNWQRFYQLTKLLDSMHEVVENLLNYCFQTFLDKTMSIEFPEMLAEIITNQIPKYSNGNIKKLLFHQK
3',5'-cyclic-AMP phosphodiesterase 4B (Homo sapiens), sequence (Q07343 whole entry, looked up): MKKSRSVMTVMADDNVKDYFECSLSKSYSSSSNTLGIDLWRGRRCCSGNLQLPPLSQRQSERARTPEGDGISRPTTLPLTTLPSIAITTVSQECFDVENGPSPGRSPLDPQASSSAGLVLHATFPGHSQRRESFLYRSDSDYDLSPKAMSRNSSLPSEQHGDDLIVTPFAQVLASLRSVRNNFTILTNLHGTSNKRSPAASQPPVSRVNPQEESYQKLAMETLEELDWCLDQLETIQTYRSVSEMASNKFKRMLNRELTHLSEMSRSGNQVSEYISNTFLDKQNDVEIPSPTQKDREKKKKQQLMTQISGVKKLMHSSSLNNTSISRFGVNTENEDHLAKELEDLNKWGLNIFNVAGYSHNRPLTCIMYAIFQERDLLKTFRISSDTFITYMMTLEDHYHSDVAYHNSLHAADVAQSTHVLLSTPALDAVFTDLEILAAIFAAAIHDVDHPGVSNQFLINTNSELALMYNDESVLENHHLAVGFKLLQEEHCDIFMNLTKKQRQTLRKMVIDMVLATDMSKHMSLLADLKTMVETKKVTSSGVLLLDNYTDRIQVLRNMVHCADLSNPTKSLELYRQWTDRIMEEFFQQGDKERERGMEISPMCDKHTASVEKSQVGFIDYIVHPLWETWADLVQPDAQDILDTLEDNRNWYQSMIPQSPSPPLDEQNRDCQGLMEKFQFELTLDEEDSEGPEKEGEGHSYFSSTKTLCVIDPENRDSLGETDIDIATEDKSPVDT

CN1CCO[C@H](c2ccccc2)c2ccccc2C1
inactive: outcome [1] | outcome [2] | Potency [3] | activity change, negative = inhibition [4] -1.73% | Potency [5] | outcome [6] | activity, negative = inhibition ([7]; parasite line A) -5.98% | activity, negative = inhibition ([7]; parasite line B) 0.83% | Potency (C2A) | Potency (CP252) | Potency (FAB9) | Potency (HB3) | Potency (JCK) | Potency (PAD)
-10.4%: max response [4, 12]
-11.4%: max response [4, 13]
active: Potency (CP237) 2 µM

Cc1cccc(C)c1NC(=O)[C@H](C)N
-7.81%: max response [4, 13]
-3.54%: max response [4, 12]
inactive: outcome [1] | outcome [2] | Potency [8] > 20.6 µM | Potency [9] > 20.6 µM | Potency [3] | outcome [10] | activity change, negative = inhibition [4] -1.94% | Potency [5] | outcome [6] | activity, negative = inhibition ([7]; parasite line A) 7.15% | activity, negative = inhibition ([7]; parasite line B) 10.5% | Potency (AS120) | Potency (C2A) | Potency (CP237) | Potency (CP238) | Potency (CP252) | Potency (FAB9) | Potency (HB3) | Potency (JCK) | Potency (PAD)

CCOC(=O)O[C@@H](C)OC(=O)[C@@H]1N2C(=O)[C@@H](NC(=O)[C@@H](N)c3ccccc3)[C@H]2SC1(C)C
0.724%: max response [4, 13]
inactive: outcome [1] | Potency [3] | outcome [10] | activity change, negative = inhibition [4] -1.29% | Potency [5] | outcome [6] | activity, negative = inhibition ([7]; parasite line A) 6.23% | activity, negative = inhibition ([7]; parasite line B) 6.1% | Potency (AS120) | Potency (C2A) | Potency (CP237) | Potency (CP238) | Potency (CP252) | Potency (FAB9) | Potency (HB3) | Potency (JCK) | Potency (PAD)
3.59%: max response [4, 12]

CC(=O)O[C@H]1C[C@H]2CC[C@@H]3[C@@H](CC[C@]4(C)[C@H](OC(C)=O)[C@H]([N+]5(C)CCCCC5)C[C@@H]34)[C@]2(C)C[C@H]1[N+]1(C)CCCCC1
inactive: outcome [1] | outcome [2] | Potency [8] > 20.6 µM | Potency [9] > 20.6 µM | Potency [3] | outcome [10] | activity change, negative = inhibition [4] -3.97%
0.133%: max response [4, 12]
-5.07%: max response [4, 13]

CCN(CCCCOC(=O)c1ccc(OC)c(OC)c1)[C@@H](C)Cc1ccc(OC)cc1
inactive: outcome [1] | outcome [2] | Potency [8] > 20.6 µM | Potency [9] > 20.6 µM | activity change, negative = inhibition [4] -1.1% | Potency [5] | outcome [6] | activity, negative = inhibition ([7]; parasite line A) -10.8% | activity, negative = inhibition ([7]; parasite line B) -8.1% | Potency (AS120) | Potency (C2A) | Potency (CP237) | Potency (CP238) | Potency (CP252) | Potency (FAB9) | Potency (HB3) | Potency (JCK) | Potency (PAD)
-7.41%: max response [4, 12]
-6.28%: max response [4, 13]

Cc1ccsc1/C=C\C1=NCCCN1C
-9.18%: max response [4, 12]
inactive: outcome [1] | outcome [2] | Potency [8] > 20.6 µM | Potency [9] > 20.6 µM | Potency [3] | outcome [10] | activity change, negative = inhibition [4] -1.64% | outcome [6] | activity, negative = inhibition ([7]; parasite line A) 10.5% | activity, negative = inhibition ([7]; parasite line B) 9.61% | Potency (AS120) | Potency (C2A) | Potency (CP237) | Potency (CP238) | Potency (CP252) | Potency (FAB9) | Potency (HB3) | Potency (JCK) | Potency (PAD)
-10.2%: max response [4, 13]

Cc1cn([C@@H]2C[C@H](N=[N+]=N)[C@H](CO)O2)c(=O)[nH]c1=O
-19.5%: max response [4, 12]
-18.3%: max response [4, 13]
inactive: outcome [1] | outcome [2] | Potency [8] > 20.6 µM | Potency [9] > 20.6 µM | Potency [3] | outcome [10] | activity change, negative = inhibition [4] -0.533% | Potency [5]

CC[C@H](Cc1c(I)cc(I)c(N)c1I)C(=O)O
inactive: outcome [1] | outcome [2] | Potency [8] > 20.6 µM | Potency [9] > 20.6 µM | Potency [3] | activity change, negative = inhibition [4] 0.772% | Potency [5] | outcome [6] | activity, negative = inhibition ([7]; parasite line A) 7.39% | activity, negative = inhibition ([7]; parasite line B) 11.4% | Potency (AS120) | Potency (C2A) | Potency (CP237) | Potency (CP238) | Potency (CP252) | Potency (FAB9) | Potency (HB3) | Potency (JCK) | Potency (PAD)
-5.23%: max response [4, 12]
-5.12%: max response [4, 13]

CCOC(=O)Oc1c(OC)cc(C(=O)O[C@H]2C[C@H]3CN4CCc5c([nH]c6cc(OC)ccc56)[C@@H]4C[C@H]3[C@@H](C(=O)OC)[C@@H]2OC)cc1OC
inactive: activity change, negative = inhibition [11] -2.78% | outcome [2] | Potency [8] > 20.6 µM | Potency [9] > 20.6 µM | Potency [3] | outcome [10] | activity change, negative = inhibition [4] -4.31% | Potency [5]
-12.3%: max response [4, 13]
-12.6%: max response [4, 12]
active: Potency ([7]; parasite line A) 4.47 µM | Potency (AS120) 3.55 µM | Potency (CP237) 3.16 µM | Potency (PAD) 3.55 µM
